# According to PubChem BioAssay (NCI):
# Compounds without any hit were thinned out: in the full panel of roughly 83,000, 20% have a hit.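 Each cell line was grown in a 96-well plate and treated with one concentration of compound for 48 hours. Values below 10 were considered active.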 Values without a mark were called inactive. The source made the active and inactive calls.
# System: HCT-116 colon
# Test: NCI-60 one-dose screen, 48 h (100 = growth as untreated, 0 = no growth, -100 = all killed)
# Conditions: 10 µM unless noted
row,SMILES,growth
1,CCCCCCNc1cc(C)nc2ccc(OC)cc12,28.5%
2,CNC(=O)c1cc(Oc2ccc3nc(NC(=O)Nc4cc(C(F)(F)F)cc(C(F)(F)F)c4)sc3c2)ccn1,-56.1% (active)
3,N#C/C=C(\c1ccc([N+](=O)[O-])cc1)n1nnc2cc(Cl)c(Cl)cc21,-52.7% (active)
4,CCCCCCCSc1ccc(C(=O)O)cc1,99.3%
5,N[C@@H]1CCC[C@H]1NCCCCN1C(=O)c2cccc3cccc(c23)C1=O,50.3%
6,CCOC(=O)C1C(=O)C=C(c2cnccn2)CC1c1ccc(OC)c(OC)c1 (stereo not given),79.7%
7,CCN(CC)CCOC(=O)N1c2ccccc2Sc2ccccc21,81.7%
8,CCCN1CCN(c2ccc3nc(-c4ccc5nc(-c6ccc(OCC)c(OCC)c6)[nH]c5c4)[nH]c3c2)CC1,-83.4% (active)
9,COc1ccccc1NC(=O)Nc1ccc(-c2nc3ccccc3o2)cc1,93.7%
10,COc1ccc(/C=C2\COc3ccc(O)c(O)c3C2=O)c(OC)c1,59.4%
11,NC(=O)c1c(NC(=O)c2ccc(C(F)(F)F)cc2Cl)sc2c1CCC(=O)C2,-56.9% (active)
12,COc1ccc(/C(C)=C(\c2ccc(Cl)cc2)c2ccc(OCCN(C)C)cc2)cc1F,43.6%
13,O=S(=O)(Cc1ccccc1)c1nc2ccccc2s1,9.47% (active)
14,O=C1NC(=S)S/C1=C\N1N=C(c2ccc(Cl)cc2)CC1c1ccc(F)cc1 (stereo not given),81.9%
15,CC(=O)NCC(=O)Nc1ccc(-c2nnc3ccccn23)nc1.CC(=O)NCC(=O)Nc1ccc(-c2nnc3ccccn23)nc1.[Pt+2],95.4%
